Assay outcomes from PubChem.
The list is not random: actives were taken first. Their share in the collection is about 7.4%.
SMN2 splice enh – SMN2 splice variant enhancement | HEK293 SMN2-luciferase splicing reporter, luminescence, 30-36 h | Potency, µM (titrated, usually from 46.1 µM), for inactives: at the highest dose activity change, positive = activation, hits mostly activators | 2.8% of 210,000 active; note: % of control where 0% means no effect; nearly all actives have a fitted effect of over 55% in size
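qHTS luciferase splicing reporter: luminescence rises when SMN2 exon 7 is included in transfected HEK293 cells. Compound exposure lasted 30-36 h at 37C, with 4.5 mM final sodium butyrate as control, followed by a ONE-Glo read.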
FLuc counter – counter-screen for miR-21 project: firefly luciferase inhibitors or activators; P08659; purified FLuc, Km substrates, luminescence inhibition; Potency, µM (titrated, usually from 57.5 µM), for inactives: at the top dose activity change, negative = inhibition, most hits filed as inhibitors; 6.9% of 360,000 active; AID 588342;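 note: plate controls were vehicle for no effect and reference inhibitor for full effect; nearly all actives have a fitted effect of over 55% in size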
Target sequence (P08659 whole entry, looked up): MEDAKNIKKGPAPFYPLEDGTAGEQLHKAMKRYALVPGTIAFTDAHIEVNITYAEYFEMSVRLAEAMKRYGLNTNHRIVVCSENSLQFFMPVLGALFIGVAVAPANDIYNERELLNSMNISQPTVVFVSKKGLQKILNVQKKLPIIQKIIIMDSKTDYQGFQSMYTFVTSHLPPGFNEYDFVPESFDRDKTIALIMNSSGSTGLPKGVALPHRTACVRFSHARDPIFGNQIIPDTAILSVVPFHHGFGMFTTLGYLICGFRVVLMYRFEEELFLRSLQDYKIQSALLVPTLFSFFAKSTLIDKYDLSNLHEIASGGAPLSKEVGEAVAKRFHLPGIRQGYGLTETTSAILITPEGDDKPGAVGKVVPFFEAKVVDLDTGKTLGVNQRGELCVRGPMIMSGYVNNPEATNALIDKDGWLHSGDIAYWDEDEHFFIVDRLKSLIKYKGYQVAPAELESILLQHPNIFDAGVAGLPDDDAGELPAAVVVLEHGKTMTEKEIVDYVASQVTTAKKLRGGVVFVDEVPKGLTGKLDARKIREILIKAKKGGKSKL
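Biochemical qHTS of compounds, final roughly 60 µM downward over six points, against 10 nM purified firefly luciferase using Km concentrations of substrates (10 uM D-luciferin, 10 uM ATP) in Tris acetate pH 7.5 buffer; luminescence output.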
Rab9 prom act – activators of Rab9 promoter; Potency, µM (titrated, usually from 9.22 µM), for the others: top-dose activation, negative = inhibition, actives largely listed as activators; 2.8% of 320,000 active; AID 485297; Huh7 Rab9 promoter-luciferase reporter, luminescence, 24 h; note: % of control where 0% means no effect; nearly all actives have a fitted effect of over 60% in size
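Huh7 cells stably carrying Rab9 promoter–luciferase reporter, plated 1500 cells/well, compound added after 2 h and incubated 24 h at 37 °C; luciferase luminescence then read after 10 min with detection reagent.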
ELG1 genotox – induces genotoxicity in HEK293T cells with luciferase-tagged ELG1; HEK293T ELG1-luciferase reporter, luminescence, 16 h; Potency, µM (highest dose often 46 µM), inactives show top-dose activity change, positive = activation, most hits filed as activators; 1.3% of 330,000 active; AID 504466; note: % of control where 0% means no effect; nearly all actives have a fitted effect of over 60% in size
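Reporter readout depends on ELG1 protein level, which increases with genetic stress. After 16 hr compound exposure at 37 °C, luciferase activity was quantified using ONE-Glo.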
NPC1 promoter act – activates the NPC1 promoter. Huh7 NPC1 promoter luciferase reporter, 24 h. Potency, µM (highest dose often 9.22 µM), without a hit: at the top dose activation, hits mostly activators. 2.4% of 320,000 active; note: % of control where 0% means no effect; nearly all actives have a fitted effect of over 60% in size
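Stable NPC1-promoter luciferase Huh7 line; cpd (DMSO) 24 h, 37 °C, 5% CO2; Amplite luciferase reagent 10 min RT; luminescence readout. qHTS format.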
p53 reactivation – re-activators of mutant p53; Potency, µM (doses to about 92.2 µM), inactives show at the highest dose activity change, positive = activation, hits mostly activators; H1299 p53-A138V BP100-luciferase reporter, luminescence, 24 h; 0.063% of 320,000 active; note: % of control where 0% means no effect; nearly all actives have a fitted effect of over 45% in size
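H1299 (p53-null), stable ts p53-A138V + BP100-Luc; 1000 cells/well, Opti-MEM/10% FBS; cpd 4 pt, 1:5; 24 h, 37 deg C, 5% CO2; detection reagent 10 min RT; luminescence.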
Starred values were filed as active, the others as inactive; ? = inconclusive; nt = not tested or not shown; [ ] = dose if it differs, or a comment. Calls come from the whole dose curve; as a rule, active = well fitted curve in the direction sought with a large enough effect; inconclusive = small, poorly fitted or top-dose-only effect, or another doubt; inactive = no such curve, though single readings can be large; an effect the other way counts as inactive or inconclusive. Potency is the fitted concentration of half-maximal effect.

SMILES | SMN2 splice enh | FLuc counter | Rab9 prom act | ELG1 genotox | NPC1 promoter act | p53 reactivation
COc1ccc(N2CCN(C(=O)CNC(=O)c3ccccc3Cl)CC2)cc1 | nt | 2.0% | -9.9% | -7.0% | -0.3% | 1.5%
COc1cccc(/C=C/c2[nH]c(=O)[nH]c(=O)c2[N+](=O)[O-])c1O | nt | 16.9µM* | 5.8% | 0.2% | 1.0% | 0.9%
O=C(c1ccc2nc(Cc3cccc(Cl)c3)oc2c1)N1CCC(O)CC1 | nt | -3.1% | -0.4% | 3.0% | 1.5% | 1.0%
C=CCn1c(NC(=O)c2ccccc2)nc2ccccc21 | nt | 23.9µM* | ? | 12.6% | ? | -14.9%
CCc1ccc2ncc(S(=O)(=O)c3ccc(Cl)cc3)c(N3CCN(CC)CC3)c2c1 | -11.8% | -1.2% | nt | nt | nt | nt
O=C(Nc1ccc(CN2CCOCC2)cc1)c1cccc(F)c1 | 12.6µM* | 9.53µM* | 2.82µM* | 16.4µM* | 2.82µM* | ?
COc1ccc(C(=O)COC(=O)c2cccc(NC(=O)c3ccc(OC)c(OC)c3)c2)cc1 | -1.7% | 0.601µM* | nt | nt | nt | nt
COc1cc(/C=C2/SC(=Nc3ccc(O)cc3)NC2=O)cc(OC)c1O | -4.0% | 1.9% | 15.4% | 16.9% | -21.3% | -2.8%
Cc1ccc2[nH]c(=O)c(CN(Cc3ccco3)S(=O)(=O)c3c(C)ccc4nsnc34)cc2c1 | 7.94µM* | 2.6%[2.3 µM] | -16.9% | -14.1% | -4.6% | -5.9%
CC(C)c1cc(C(=O)Nc2cccc(C(F)(F)F)c2)no1 | -13.9% | 15.1µM* | -4.6% | ? | -1.9% | 8.7%
O=C(COc1ccccc1)OCc1cc2ccccc2[nH]c1=O | -6.2% | 21.3µM* | 0.0% | -7.1% | -1.3% | -2.3%
COc1ccc(-c2nc3ncccn3c2Nc2ccc3c(c2)OCCO3)cc1 | -6.6% | -16.0% | nt | nt | nt | nt
O=C(NCc1cccs1)c1cc(-c2ccccc2)on1 | 25.1µM* | ? | 2.51µM* | 7.31µM* | 2.51µM* | 25.0%
CCOc1ccccc1NC(=O)c1cn(C2CCCCC2)c(=O)c2c1c1ccccc1n2C | -0.5% | -5.5% | nt | nt | nt | nt
Oc1cccc(C=NCc2ccccc2)c1O | 25.4% | 0.3% | 2.6% | -4.3% | -1.4% | ?
O=C(NC(N1CCOCC1)C(Cl)(Cl)Cl)c1ccco1 (centres undefined) | nt | 8.49µM* | ? | 16.4µM* | ? | 7.3%
CCOC(=O)C1CCN(c2nc(N)c3c(N)nc(SCC(=O)O)cc3c2C#N)CC1 | nt | 16.9µM* | -1.0% | -1.3% | -4.2% | -1.8%
O=C(Nc1cccc(-c2cn3c(n2)SCC3)c1)c1ccc(Br)o1 | 11.2% | ? | -0.4% | -1.3% | -0.1% | -1.5%
COc1ccccc1C(=O)Nc1ccc(OCC(=O)N2C(C)CCCC2C)cc1 (centres undefined) | nt | 8.49µM* | 8.5% | 2.5% | 1.0% | 22.1%
Cc1cccc(NC(=O)c2cn(-c3ccccc3)nc2-c2ccccc2)c1 | 8.3% | 13.5µM* | -1.3% | 1.2% | -2.1% | 1.7%
CCOc1ccc(N(CC(=O)NCCSCc2ccccc2Cl)S(C)(=O)=O)cc1 | nt | 3.1% | 0.7% | -9.6% | 1.9% | -8.2%
CC(=O)c1ccc(Oc2nc(C)nc3c2oc2ccccc23)cc1 | nt | -11.8% | nt | nt | nt | nt
Oc1c(C=NCc2ccccc2)sc2ccccc12 | 2.5% | 10.7µM* | 2.82µM* | ? | ? | 7.3%
CN1[C@@H](c2ccccc2)CC(=NO)C[C@H]1c1ccccc1 | -6.0%[9.22 µM] | nt | nt | nt | nt | nt
O=C(Cc1c[nH]c2ccccc12)NCc1ccc(Cl)cc1Cl | 17.4% | 21.3µM* | -3.2% | 7.3% | 0.4% | 15.7%
SMILES | SMN2 splice enh | FLuc counter | Rab9 prom act | ELG1 genotox | NPC1 promoter act | p53 reactivation
CCCCn1c(N)c(N(Cc2ccccc2OC)C(=O)CN2C(=O)NC3(CCCC3)C2=O)c(=O)[nH]c1=O | nt | 3.3% | -5.2% | 1.5% | -1.8% | -1.4%
O=C(NC(=S)Nc1cccc2cccnc12)c1ccccc1 | -0.3% | 7.57µM* | ? | 6.4% | ? | 1.8%
CCOC(=O)C1CCCN(C(=O)c2cc(CN3C(=O)c4ccccc4C3=O)ccc2OC)C1 (centres undefined) | nt | -1.8% | -1.2% | 1.7% | -3.3% | -1.4%
COc1cc(NC(=O)CCc2c(C)nc3c(c(C)nn3-c3ccccc3)c2C)cc(OC)c1OC | 0.7% | -0.3% | nt | nt | nt | nt
Cc1nc2ccc(NC(=O)c3ccc(Cl)c(NC(=O)c4cccs4)c3)cc2s1 | 11.5% | 13.5µM* | -2.3% | 0.9% | 4.3% | 22.7%
CCOC(=O)C1(C)C=C(Nc2ccc(C)cc2)C(=O)N1c1ccccc1 (centres undefined) | 1.8% | 6.8% | nt | nt | nt | nt
Cc1ccc(C(=O)c2cc3ccccc3o2)cc1 | ? | 2.13µM* | 2.24µM* | ? | 2µM* | ?
Cc1ccc(C(=O)OCc2nnc(-c3ccc(Br)cc3)o2)cc1 | -5.1% | ? | -0.6% | 1.2% | 0.6% | 9.3%
CCOc1ccc(-c2c(C)nn3c(C)c(C(=O)Nc4cc(C)cc(C)c4)cnc23)cc1OCC | nt | -5.0% | nt | nt | nt | nt
O=S(=O)(Cc1cc(-c2ccc(Cl)cc2)no1)c1ccccc1 | 12.6µM* | ? | 3.55µM* | 9.2µM* | ? | ?
COc1ccccc1-c1cnn2c(NCCc3ccccc3)cc(C)nc12 | nt | 10.7µM* | 19.2% | 10.3% | 15.4% | ?
COc1ccc2oc(C(=O)c3ccccc3)c(N)c2c1 | 11.2µM* | 3.01µM* | 2µM* | ? | 2µM* | ?
CCCCNC(=O)/C(C#N)=C/c1cccnc1 | 5.01µM* | 1.4% | 2.7% | 13.0% | 4.5% | 4.9%
CC(=O)NCc1ccc(C(=O)CN2C(=O)NC3(CCCCC3C)C2=O)s1 (centres undefined) | nt | 5.2% | -4.1% | -1.6% | -1.9% | 5.5%
CCC(C)NCC(=O)Nc1ccc(-c2nc3cc(NC(=O)CNC(C)CC)ccc3o2)cc1 (centres undefined) | ? | -6.7% | -1.6% | -11.3% | 0.0% | 14.5%
CCCCCC(=O)Nc1nc2ccccc2[nH]1 | 14.1µM* | 13.5µM* | ? | ? | ? | ?
Cc1ccccc1NC(=O)CSc1ccc(-c2ccc(-n3cccn3)cc2)nn1 | nt | ? | -0.3% | 18.5% | -1.1% | -5.6%
Cc1ccc2nc(-c3ccc(Cl)c(NC(=O)c4cccnc4)c3)oc2c1 | -3.8% | 0.601µM* | nt | nt | nt | nt
O=C(N/N=C/c1cccc([N+](=O)[O-])c1)C(=O)N1CCCCCC1 | nt | 0.6% | -6.2% | -1.8% | -2.0% | 16.2%
CNC(=O)c1c(Br)cnn1-c1ccc(C)cc1 | nt | 7.57µM* | 3.16µM* | ? | 2.82µM* | 9.9%
Cc1ccc(N=Nc2c(N)nn(-c3ccccc3)c2N)cc1 | 10µM* | 6.01µM* | ? | ? | ? | ?
O=[N+]([O-])c1cc(/C=N\Nc2nccs2)ccc1O | ? | 16.9µM* | 1.4% | -4.7% | 5.4% | 6.6%
CN(C)S(=O)(=O)c1ccc(C(=O)Nc2nc(-c3ccccc3)c(C(=O)c3ccccc3)s2)cc1 | -56.2% | -3.2% | 1.6% | -1.5% | 3.8% | 2.2%
C=C(C)Cn1c(SCC(=O)Nc2ccccc2C)nc2sc3c(c2c1=O)CCCC3 | -9.4% | -12.9% | nt | nt | nt | nt
